ChEMBL document CHEMBL3988442, “University of Dundee, Small-Polar-MMV Screening Library” (2021)
Screen size: about 48,000 compounds; about 13,000 (27%) showed an effect of 50% or more. The list shows a part of the results.

tested on: Wolbachia pipientis; test: Anti-Wolbachia Cell-Based Screen; assay type: functional; set-up: scale not given: in the data most compounds retested in dose-response had high values; conditions: 5 µM

SMILES | Percent Effect
COc1c(CNC(C)C(=O)NC2CCCC2)c(C)nn1C (stereo not given) | 6.635%
O=C(NCCN1CCOCC1)c1ccnn1-c1ccc2ccccn12.O=C(O)C(F)(F)F | -0.1496%
O=C(CCC(=O)c1cccs1)NC1(C(=O)NCC2CC2)CCCC1 | 1.426%
COc1ccccc1CN1C[C@@H](F)[C@@H](OCc2nc3cnccc3[nH]2)C1 | -3.752%
C[C@@H]1CN(C(=O)CCN2CCCC2)CC[C@@]1(O)C1CCC1 | -5.805%
CCN(CC)C(=O)CSc1ccc(C(F)(F)F)cn1 | 0.9721%
NC(=O)C1CCN(Cn2nc(-c3ccccc3)oc2=O)CC1 | -3.823%
COCCN(CCN(C)C)C(=O)NC1CC1 | -6.538%
Cc1cccc(CN2CCCC2(C(N)=O)c2cnccn2)n1 (stereo not given) | 94%
CS(=O)(=O)N1CCN(c2ccnc(N3CCCC3)n2)CC1 | -2.838%
COCC1CN(C(=O)c2cccn2C)Cc2ncnn2C1 (stereo not given) | -3.009%
CCN1CCC(CNCc2cc(C)ccc2OC)C1 (stereo not given) | 23.09%
CCc1nnsc1C(=O)N1CCCN(Cc2ccc(C)cc2)CC1 | 9.546%
COc1ccc(N2CCCN(CC(=O)N3CCNC(=O)C3)CC2)cc1 | -7.971%
CN1C(=O)C(c2ccccc2)CC12CCN(CCO)CC2.O=C(O)C(F)(F)F (stereo not given) | 95.45%
O=C(NCc1cccnc1N1CCCCC1)c1ccc2cc[nH]c2c1 | 88.22%
CN1CCN(Cc2ccccc2CNC(=O)c2ccc(Br)cc2F)CC1 | 7.367%
COCCc1noc(Cn2c(=O)[nH]c3ccccc32)n1 | 95.59%
CN(C)Cc1cc(=O)n2c(n1)CN(C(=O)Cc1ccsc1)CCC2.O=C(O)C(F)(F)F | -8.762%
N#Cc1cc(F)c(NCCc2cccnc2)c(F)c1 | 0.2383%
CNc1nc(C(=O)N2C[C@H]3CC[C@@H]2CN(S(C)(=O)=O)C3)cs1 | -0.32%
CC(C)C(NC(=O)NCCNc1cnccn1)c1cccs1 (stereo not given) | 101.3%
O=C(CSc1nc2c(cnn2CCO)c(=O)[nH]1)N1CCCCCC1 | -26.62%
Cc1noc(C)c1CN1CCn2c(CN3CCN(C)CC3)cnc2C1.O=C(O)C(F)(F)F.O=C(O)C(F)(F)F.O=C(O)C(F)(F)F | -4.762%
Cc1ccccc1C(=O)N1CC[C@H](O)[C@@H](N2CCOCC2)CC1 | 126.5%
